This is part of a sample that, as a whole, favours compounds with a hit. Of some 79,000 tested, about 15% had one in any assay. Calls of active or inactive are those of the source. No stated cut-off is given here; in the data, active means growth inhibition above about 70%; inactive means the rest.
Experiments:
[1] = NCI Yeast Anticancer Drug Screen. Data for the rad50 strain (AID 155);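 further: 0% = growth of vehicle-only cultures of the same strain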; conditions: S. cerevisiae rad50 strain growth inhibition, active compounds read high
Outline: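 Yeast carrying a defined DNA repair defect were exposed to test compounds, and growth was compared with vehicle-treated controls to give percent inhibition.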

[2] = NCI Yeast Anticancer Drug Screen. Data for the mec2-1 strain (AID 157); conditions: S. cerevisiae mec2-1 strain, active compounds read high
Outline: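 Growth inhibition is read against vehicle-treated controls after compound exposure of the mec2-1 yeast strain, which is defective in DNA damage repair or cell cycle control.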

[3] = NCI Yeast Anticancer Drug Screen. Data for the sgs1 mgt1 strain (AID 161);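 further: 0% = growth of cultures given vehicle only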; conditions: S. cerevisiae sgs1 mgt1 strain, active compounds read high
Outline: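 Growth of a repair-deficient yeast mutant was monitored after compound treatment and expressed as inhibition relative to vehicle-treated cultures.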

[4] = NCI Yeast Anticancer Drug Screen. Data for the cln2 rad14 strain (AID 165);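 further: 0% = growth equal to vehicle treated cultures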; conditions: S. cerevisiae cln2 rad14 strain, active compounds read high
Outline: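 Growth inhibition, relative to vehicle-treated controls, is the read-out. The test organism is a yeast strain with defined genetic alterations, cln2 rad14.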

[5] = NCI Yeast Anticancer Drug Screen. Data for the bub3 strain (AID 167); conditions: S. cerevisiae bub3 mutant strain, active compounds read high
Outline: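 Compounds were applied to a genetically altered yeast strain carrying a cell-cycle control defect. Growth inhibition was scored against vehicle-treated controls.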

[6] = NCI Yeast Anticancer Drug Screen. Data for the mlh1 rad18 strain (AID 175); conditions: S. cerevisiae mlh1 rad18 strain growth inhibition, active compounds read high
Outline: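 Cells of a genetically altered yeast strain, deficient in DNA damage repair, were treated with compound. Their growth was then compared with that of vehicle-treated cultures to give inhibition.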

[7] = at 5.0 µM (retest, dose inferred, filed as 0.5)
[8] = at 50.0 µM (retest, dose inferred, filed as 5.0)

Measured: growth inhibition

Oc1c(Br)ccc2cccnc12
active: [1]; [8] 99% | [1]; at 50.0 µM 87.2% | [2]; [8] 99% | [2]; at 50.0 µM 91.2% | [3]; [8] 99% | [3]; at 50.0 µM 83.8% | [4]; [8] 98% | [4]; at 50.0 µM 88.6% | [5]; [8] 99% | [5]; at 50.0 µM 88.5% | [6]; [8] 98% | [6]; at 50.0 µM 82.3%
inactive: [1]; [7] 26% | [2]; [7] 23% | [3]; [7] 4% | [4]; [7] 0% | [5]; [7] 1% | [6]; [7] 1%

Cc1cc(O)cc2c1c(=O)c1ccccc1n2C
inactive: [1]; [7] 15% | [1]; [8] 29% | [1]; at 50.0 µM 39% | [2]; [7] 15% | [2]; [8] 24% | [2]; at 50.0 µM 24.5% | [3]; [7] 20% | [3]; [8] 17% | [3]; at 50.0 µM 11.4% | [4]; [7] 15% | [4]; [8] 25% | [4]; at 50.0 µM 1.8% | [5]; [7] 18% | [5]; [8] 25% | [5]; at 50.0 µM 2.4% | [6]; [7] 23% | [6]; [8] 34% | [6]; at 50.0 µM 11.6%

O=C1c2ccccc2C(=O)N1CCn1ccc(NC(c2ccccc2)(c2ccccc2)c2ccccc2)nc1=O
active: [2]; at 50.0 µM 74.9% | [4]; at 50.0 µM 80.6% | [5]; at 50.0 µM 79.2%
inactive: [1]; [7] 48% | [1]; [8] 48% | [1]; at 50.0 µM 66.3% | [2]; [7] 28% | [2]; [8] 28% | [3]; [7] 50% | [3]; [8] 50% | [3]; at 50.0 µM 67.2% | [4]; [7] 5% | [4]; [8] 5% | [5]; [7] 27% | [5]; [8] 27% | [6]; [7] 44% | [6]; [8] 44% | [6]; at 50.0 µM 65.3%

COc1cc2c(oc(=O)c3cc(C)cc(OC)c32)c2c(C3OC(C)C(O)C(C)(O)C3O)ccc(O)c12 (stereo not given)
active: [1]; [7] 80% | [1]; [8] 96% | [1]; at 50.0 µM 90.2% | [2]; [7] 72% | [2]; [8] 97% | [2]; at 50.0 µM 89.3% | [3]; [7] 79% | [3]; [8] 96% | [3]; at 50.0 µM 90.4% | [4]; [7] 75% | [4]; [8] 94% | [4]; at 50.0 µM 90% | [5]; [7] 83% | [5]; [8] 97% | [5]; at 50.0 µM 89.8% | [6]; [7] 90% | [6]; [8] 96% | [6]; at 50.0 µM 88.8%

CCOC(=O)c1ccc(NC(=O)CCl)cc1
inactive: [1]; [7] 3% | [1]; at 50.0 µM 51.9% | [2]; [7] 8% | [2]; at 50.0 µM 38.7% | [3]; [7] 21% | [3]; at 50.0 µM 67.5% | [4]; [7] 8% | [4]; at 50.0 µM 28.7% | [5]; [7] 0% | [5]; at 50.0 µM 40% | [6]; [7] 12% | [6]; at 50.0 µM 64.2%
active: [1]; [8] 99% | [2]; [8] 98% | [3]; [8] 98% | [4]; [8] 91% | [5]; [8] 95% | [6]; [8] 99%

O=S(=O)(NC(=S)Nc1ccccc1)c1ccc(Br)cc1
active: [4]; at 50.0 µM 79.5%
inactive: [1]; [7] -4% | [1]; [8] 24% | [1]; at 50.0 µM 42.9% | [2]; [7] -3% | [2]; [8] 50% | [2]; at 50.0 µM 47.1% | [3]; [7] 7% | [3]; [8] 53% | [3]; at 50.0 µM 37.5% | [4]; [7] -1% | [4]; [8] 2% | [5]; [7] -3% | [5]; [8] 42% | [5]; at 50.0 µM 67.8% | [6]; [7] 21% | [6]; [8] 68% | [6]; at 50.0 µM 65.8%

CC(=O)N(C1=C(Cl)C(=O)c2ccccc2C1=O)c1ccc([N+](=O)[O-])cc1
active: [1]; [7] 98% | [1]; [8] 98% | [1]; at 50.0 µM 99.2% | [2]; [7] 99% | [2]; [8] 99% | [2]; at 50.0 µM 99.2% | [3]; [7] 98% | [3]; [8] 100% | [3]; at 50.0 µM 99.5% | [4]; [7] 96% | [4]; [8] 97% | [4]; at 50.0 µM 99.5% | [5]; [7] 99% | [5]; [8] 98% | [5]; at 50.0 µM 98.6% | [6]; [7] 98% | [6]; [8] 99% | [6]; at 50.0 µM 99%

CN(C)N=Nc1ccc(-c2ccccc2)cc1
active: [1]; [8] 95% | [1]; at 50.0 µM 87.8% | [2]; [8] 92% | [2]; at 50.0 µM 78.3% | [3]; at 50.0 µM 81.8% | [4]; [8] 85% | [4]; at 50.0 µM 74.2% | [5]; at 50.0 µM 86.5% | [6]; [8] 89% | [6]; at 50.0 µM 84.5%
inactive: [1]; [7] 24% | [2]; [7] 42% | [3]; [7] 6% | [3]; [8] 60% | [4]; [7] 30% | [5]; [7] 37% | [5]; [8] 64% | [6]; [7] 38%

O=C(O)c1cccc(N=Nc2c(S(=O)(=O)O)ccc3c2C(=O)c2ccccc2C3=O)c1O
inactive: [1]; [7] 17% | [1]; [8] 38% | [1]; at 50.0 µM 30.4% | [2]; [7] 8% | [2]; [8] 17% | [2]; at 50.0 µM 36.8% | [3]; [7] 8% | [3]; [8] 38% | [3]; at 50.0 µM -2.5% | [4]; [7] -21% | [4]; [8] 17% | [5]; [7] -11% | [5]; [8] 25% | [5]; at 50.0 µM -15.2% | [6]; [7] 29% | [6]; [8] 28%
active: [4]; at 50.0 µM 71.1% | [6]; at 50.0 µM 85.6%

COc1cc([C@@H]2c3cc4c(cc3[C@@H](OC3OC5CO[C@@H](c6cccs6)OC5C(O)C3O)[C@H]3COC(=O)[C@H]23)OCO4)cc(OC)c1O (stereo not given in full)
active: [1]; [7] 74% | [1]; [8] 96% | [1]; at 50.0 µM 86.6% | [2]; [8] 92% | [2]; at 50.0 µM 74.8% | [3]; [8] 77% | [4]; [8] 79% | [5]; [8] 74% | [6]; [8] 86%
inactive: [2]; [7] 5% | [3]; [7] 6% | [3]; at 50.0 µM 63.7% | [4]; [7] -3% | [4]; at 50.0 µM 47.6% | [5]; [7] -2% | [5]; at 50.0 µM 49.8% | [6]; [7] 5% | [6]; at 50.0 µM 64.7%

Source: PubChem BioAssay (NCI)
